NLRP3 yeast inh = blocks the NALP3 inflammasome reconstituted in yeast | Yeast reconstituted NLRP3/ASC/caspase-1, beta-gal luminescence, 24 h | inhibition, % at 10 µM | 330,000 tested, 0.39% active;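 active means inhibition of 50% or more; inactive means inhibition below 50%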;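 further: plate controls were induced DMSO wells for no effect and uninduced yeast grown without galactose for full effect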
PfHsp90 set2 = reduces growth (ATP signal) of yeast expressing P. falciparum Hsp90; S. cerevisiae expressing PfHsp90, BacTiter-Glo ATP, 48 h; yeast lacking PDR1 and PDR3 efflux regulators; inhibition, % at 9.4 µM; 310,000 tested, 0.32% active;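 active means every replicate shows inhibition above about 80%, whatever the replicate mean, limit read from the data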;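 further: 0% = DMSO neutral controls and 100% = 20 µM radicicol positive controls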
tim23-1 inh = tim23-1 yeast growth inhibition | S. cerevisiae tim23-1 growth, BacTiter-Glo luminescence, 24 h | inhibition, % at 20 µM | 330,000 tested, 1.3% active | AID 463212;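 active means growth inhibition of the mutant yeast at or above 50%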;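 further: temperature-sensitive mutant grown at 25 °C; plate controls were DMSO-treated mutant yeast for no effect and medium wells lacking yeast for full effect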
tim10-1 inh = tim10-1 yeast growth inhibition; S. cerevisiae tim10-1 ts strain growth, BacTiter-Glo, 24 h; inhibition, % at 20 µM; 330,000 tested, 2.2% active;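 active means inhibition of at least 40%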;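 further: mutant grown at 25 °C; 0% = DMSO wells with yeast and 100% = wells holding no yeast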
TIM10 inh = TIM10 yeast growth inhibition | S. cerevisiae TIM10 strain growth, BacTiter-Glo luminescence, 24 h | inhibition, % at 10 µM | 330,000 tested, 1.4% active | AID 463195;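 active means inhibition of 40% or more at the single tested concentration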;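 further: wild-type TIM10 isogenic control strain grown at permissive 25 °C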
SKKanGAS inh = SKKanGAS growth inhibition | S. pyogenes SKKanGAS, kanamycin growth, BacTiter-Glo, 6 h | inhibition, % at 7.5 µM | 300,000 tested, 1.3% active;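 active means mean replicate score, as percent of positive control median, at least 50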;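 further: strain carries kanamycin resistance gene driven by streptokinase promoter and grows in 40 µg/ml kanamycin; loss of luminescence reflects streptokinase promoter inhibition or plain growth inhibition; 0% = median of DMSO wells and 100% = positive control at its reference dose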
tim10-1 conf = confirmation of tim10-1 mutant yeast growth inhibitors | shares compounds with tim10-1 inh | S. cerevisiae tim10-1 ts strain growth, BacTiter-Glo, 24 h | 7,400 tested, 56% active | inhibition, % at 20 µM;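 active means inhibition of yeast growth at or above a set limit in either of two repeat tests at 20 µM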;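 further: tim10-1 mutant grown at permissive 25 °C to find synthetic lethal compounds; 0% = DMSO yeast wells and 100% = medium wells without yeast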
An asterisk follows results filed as active; . = not tested or not shown. Shown are actives, neighbours in structure and some others; about 4.6% of the full set was active somewhere.

SMILES	NLRP3 yeast inh	PfHsp90 set2	tim23-1 inh	tim10-1 inh	TIM10 inh	SKKanGAS inh	tim10-1 conf
COc1ccc(Cn2c(SCc3cc(C)ccc3C)nc3cc(OC)c(OC)cc3c2=N)cc1	28.8	.	2.6	59.1*	-38.7	109.2*	33.9*
COc1ccc(NC(=O)Cc2c(C)n(C(=O)c3ccc(Cl)cc3)c3ccc(OC)cc23)cc1	-4.1	-3.5	9.4	15.1	-3.7	2.0	.
CCOC(=O)CC(=O)CSc1nc2sc(C)cc2c(=O)n1Cc1ccco1	0.0	14.8	37.2	44.8*	25.2	3.5	19.3
COc1ccc(-n2c(SCC(=O)Nc3ccc4c(c3)OCO4)nc3ccccc3c2=O)cc1	-0.6	.	31.7	40.4*	14.0	9.1	20.4
Cc1ccc(/C=N/NC(=O)c2cccs2)s1	25.4	9.1	7.4	-13.8	-0.6	-1.1	.
CCN(CC1COc2ccccc2O1)C(=S)Nc1ccc(F)cc1 (stereo not drawn)	26.7	11.2	47.5	45.2*	31.8	3.7	30.0
O=C(Nc1nc2ccccc2[nH]1)c1ccccc1F	26.2	74.7	49.7	45.6*	32.6	80.3*	29.7
Cc1noc2ncnc(Sc3c(Cl)cccc3Cl)c12	-16.3	8.9	4.8	25.2	23.4	15.8	.
CCCc1cc(C(=O)NNC(=S)Nc2cccc(C)c2)cs1	5.1	-27.1	40.7	46.7*	23.6	-0.9	14.6
Cc1ccc(-c2cc(-c3ccco3)c3c(N)c(C(=O)NN)oc3n2)cc1	2.0	22.0	29.6	23.0	7.1	27.3	.
CSc1nsc(/C=C/Nc2ccc(F)cc2F)c1C#N	-9.1	-1.0	32.0	46.5*	27.9	.	40.6*
CN(Cc1ccccc1)C(=C(Cl)Cl)C(=C1NCCN1)[N+](=O)[O-]	3.9	-0.5	0.5	-12.1	-8.1	-11.5	.
CCOc1cccc2cc(-c3nnc(NCc4ccco4)s3)c(=O)oc12	2.0	-14.9	22.7	40.4*	23.2	-3.9	20.9
O=C1CCCN1CCC12CC3CC(CC(C3)C1)C2	27.5	.	33.6	40.8*	11.6	-9.8	5.5
CCOc1ccc(C2=NNC(c3cccs3)=Nc3ccc(OC)cc32)cc1OCC	2.7	-29.3	0.4	12.3	33.2	29.2	.
O=C(Nc1nccs1)c1cn(-c2ccccc2)nc1-c1ccncc1	9.2	3.1	20.6	22.3	5.1	4.1	.
C=CCSc1nc(O)c(CC)c(=O)n1C(C)CC (stereo not drawn)	-9.6	.	25.7	21.5	16.2	4.4	.
Cc1csc(NC(=O)c2cc3c(s2)CCCC3)n1	11.1	-46.4	49.9	35.6	36.0	9.4	.
COc1cccc(C(=O)NCCNC(=O)c2ccco2)c1	-2.9	16.4	-9.6	-11.2	-3.3	-1.7	.
COc1cc(NC(=S)NN2CCN(C)CC2)cc(OC)c1OC	6.9	-1.9	-6.6	9.5	0.7	-4.3	.
CNC(=O)c1c(NC(=O)CCS(=O)(=O)c2ccc(C)cc2)sc2c1CCN(C(=O)OC)C2	1.0	24.9	-1.3	-1.5	-4.3	-6.6	.
CCC(C)(C)NC(=O)C(c1ccc(OC)cc1)N(C(=O)CCC(=O)Nc1cc(C)on1)c1ccc(F)cc1 (stereo not drawn)	25.4	4.9	10.5	-4.3	7.4	7.8	.
S=C(Nc1ccccc1)Nc1nccs1	44.5	0.5	31.7	42.5*	18.5	35.5	17.8
COc1ccc(C(=O)CSc2ccc(-c3ccccc3)nn2)cc1	31.5	-5.8	21.2	-14.6	7.2	-10.4	.
CN(CC(=O)Nc1cccc(F)c1)CC(=O)N(C)CC(=O)Nc1ccccc1Br	20.0	8.4	5.5	-4.2	5.7	.	.
SMILES	NLRP3 yeast inh	PfHsp90 set2	tim23-1 inh	tim10-1 inh	TIM10 inh	SKKanGAS inh	tim10-1 conf
COc1cc(C(=O)O/N=C(\N)Cc2ccc([N+](=O)[O-])cc2)cc(OC)c1OC	-17.6	.	22.4	63.3*	25.4	0.9	53.2*
O=C(CCN1CCN(c2ccccc2)CC1)N/N=C/c1ccccc1O	10.3	-36.3	-2.4	12.4	18.6	5.0	.
Oc1ccc(/C=N/NC(=S)N/N=C/c2ccc(O)cc2)cc1	6.7	-35.5	43.5	41.3*	30.0	5.2	30.6
O/N=C1\CCCc2c1nc(-c1ccccc1F)n2O	-5.5	.	18.2	7.2	11.6	-8.3	.
O=C(CSc1nc2ccccc2[nH]1)N1c2ccccc2Sc2ccccc21	5.3	-17.2	36.7	45.5*	26.4	31.3	19.9
CC1=C(SCc2ccccc2)C(=O)c2ccccc2C1=O	.	-0.2	.	.	.	.	.
O=C(Cn1nc(Cl)nc1Cl)c1ccc(F)cc1	-2.5	-21.7	4.4	-9.0	3.0	-13.9	.
CCOc1ccc(NC(=O)CSCc2cnn(-c3ccccc3)c2-n2cccc2)cc1	7.7	-5.9	29.0	43.9*	14.1	0.4	30.1*
COc1cc(/C=C(\C#N)c2nc3ccccc3s2)cc([N+](=O)[O-])c1O	10.4	-12.4	29.1	45.9*	14.6	22.6	28.9
O=C(Cc1ccccc1F)c1ccc(O)cc1O	7.2	-4.3	49.7	43.2*	22.0	-17.2	31.2*
CCc1nnc(NC(=O)c2cc(-c3ccccn3)nc3ccc(Br)cc23)s1	-1.9	-13.3	7.1	83.2*	-3.8	6.6	-21.4
CCN(CC)CCN(C(=O)c1cc2ccccc2cc1OC)c1nc2ccc(F)cc2s1	31.4	3.5	42.8	56.9*	25.3	5.5	13.9
Cc1cc(=O)[nH]c2c1c(C)nn2C1CCOC(C)(C)C1 (stereo not drawn)	-1.3	-28.4	-5.2	-5.7	-17.4	6.6	.
C[C@@H]1CC=C[C@H]2[C@H]1C(=O)N(Cc1ccccc1)[C@H]2c1ccc(-c2ccoc2)cc1F	10.2	12.7	49.8	41.2*	30.2	29.5	36.0*
CCOC(=O)C1CCN(C2CC(=O)N(c3ccc(OCC)cc3)C2=O)CC1 (stereo not drawn)	16.3	-54.4	21.7	32.5	10.0	-0.2	.
CC(=O)c1ccc(NC(=S)NC(C)c2ccc(Cl)cc2Cl)cc1 (stereo not drawn)	1.4	.	27.0	55.7*	25.9	22.3	33.4*
O=C(OCCNc1ncc(C(F)(F)F)cc1Cl)c1ccc(S(=O)(=O)N2CCOCC2)cc1	7.6	8.3	19.2	20.3	21.1	-1.6	.
CCn1c2ccccc2c2nc3ccccc3nc21	-26.2	-44.4	42.8	43.3*	7.3	10.0	35.3*
Cc1ccsc1C1NC(=O)c2c(sc3c2CCCC3)N1 (stereo not drawn)	-7.6	-0.7	47.6	48.4*	37.6	10.8	35.2*
Cc1ccc(C)c(NC(=S)NNC(=O)c2cc3c(s2)CCC(C)C3)c1 (stereo not drawn)	6.3	3.5	32.8	44.1*	22.3	9.2	33.7*
